# The full ranking holds about 33,000 sequences; the median of “E-score (-0.5 to 0.5)” is about -0.0034, and the highest 2% start at about 0.25. For the sample, the highest values were picked, then their nearest neighbours and some sequences at random.
# Biological target: T1, Yap3 (UniProt P38749)
# T1 sequence: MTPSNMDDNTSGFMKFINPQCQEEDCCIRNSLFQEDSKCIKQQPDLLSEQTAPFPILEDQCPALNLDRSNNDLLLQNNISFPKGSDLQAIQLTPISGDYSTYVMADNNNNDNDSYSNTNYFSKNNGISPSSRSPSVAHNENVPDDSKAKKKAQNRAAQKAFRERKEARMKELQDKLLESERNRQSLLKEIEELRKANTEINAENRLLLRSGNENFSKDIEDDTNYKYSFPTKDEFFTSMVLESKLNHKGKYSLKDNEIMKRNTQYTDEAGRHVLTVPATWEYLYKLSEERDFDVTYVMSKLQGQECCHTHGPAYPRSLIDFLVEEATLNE
# Test: PBM E-score (8-mer binding enrichment) (E-score (-0.5 to 0.5)); higher = stronger / more preferred TF binding
# Conditions: protein concentration: 100 nM; construct: GST-full length
# Procedure, shortened: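 Yeast transcription factors, full-length or as DNA-binding domains, were expressed with a GST tag using PURExpress in vitro transcription/translation. At about 100-200 nM they were applied to universal all-10-mer Agilent arrays, double-stranded by primer extension on fresh or once-stripped slides. Fluorescent anti-GST detected bound protein, and masliner normalised the scans. E-scores for ungapped eight-base words, pooled with reverse complements, came from the Universal PBM Analysis Suite.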
row,Sequence,PBM E-score
1,ACGGTAGA,-0.0586
2,ACGATCAA,0.0848
3,AAAGATCT,-0.0503
4,GAACGCAC,0.0357
5,CCAGTGTC,-0.1
6,GAAGCCTC,-0.198
7,CATTAAAA,0.281
8,CTATTCAC,0.133
9,AACTGATT,-0.0243
10,GGACATGA,-0.0945
11,AACTCATT,0.0581
12,CTATTAAC,0.188
13,AATGGTCC,0.113
14,CGTGCGAG,-0.0121
15,AAGAACAG,0.0639
16,CGCGATTA,0.27
17,CTGAGAAA,0.0446
18,CGGATGAG,-0.0331
19,AAATGAGT,0.23
20,AACGTAAC,0.201
21,GAGAGCGA,-0.166
22,CGTTTTAA,0.126
23,AAATATAA,0.275
24,ATTAATAG,0.228
25,AAGTCGCG,0.146
26,TATAATCA,0.265

row,Sequence,PBM E-score
1,TAATGTAA,0.312
2,GCGTTGCA,-0.112
3,AAATAATT,0.287
4,AGTTAATA,0.264
5,GACAGGTC,-0.226
6,ACATATTG,0.11
7,CTGCACTC,0.0431
8,CGGTGTGA,0.115
9,CCCCGTCG,-0.309
10,GCACTAAA,0.179
11,GATGACAA,0.264
12,AGTTAGTC,0.0694
13,GCGCACCA,-0.0312
14,GGGTAAAC,0.0445
15,AATCCGGG,-0.242
16,ATCATTAA,0.207
17,GTCGGAAA,0.263
18,AAGGCTTA,0.0457
19,CTCGCTGC,-0.0528
20,GAAACGAC,0.123
21,AGTAATAG,0.207
22,GCGATCGC,0.191
23,CTTGAATA,0.113
24,TTAATAAA,0.372
25,CTGCACTA,0.262
26,CTATACAA,0.189

row,Sequence,PBM E-score
1,CTTATTTA,0.11
2,ACATAATC,0.293
3,ACGTCAGC,0.0264
4,ACCAAAAA,0.277
5,AACAACTA,0.0618
6,AGAACACG,0.0921
7,AATAAATA,0.315
8,AGTACGTG,-0.0755
9,AGCAACTA,0.143
10,CTCTAGAA,-0.214
11,GCGAATCA,0.173
12,GGTAATAA,0.165
13,AAACGTAT,0.145
14,AAGTCGAA,-0.0326
15,CAGCCCCC,-0.384
16,AACATAAA,0.156
17,GTTTACCA,0.107
18,AAGTAAAC,0.0216
19,ATAATAAT,0.26
20,CTCCAACA,0.141
21,CGCGCTTA,0.265
22,ACCTAGTA,-0.119
23,GGGCCACC,-0.256
24,CGCATTGA,0.125
25,CGAACAAG,0.0425
26,AATTTATA,0.294

row,Sequence,PBM E-score
1,ATATATTG,0.0595
2,CTACATAA,-0.0287
3,AAGTATAT,0.135
4,ACTATTTC,0.224
5,AAGAGATT,0.0728
6,GCATAAAA,0.147
7,AGGTATGG,-0.0324
8,AGCACGCC,-0.157
9,ACTACTAT,0.255
10,CGTGAGTA,-0.0244
11,ATGATTAG,0.124
12,CCACTAGC,-0.158
13,CCCTTTTC,-0.00476
14,AATTACGA,0.33
15,ATAATTAT,0.302
16,CTATAAGA,0.182
17,AAATATAT,0.285
18,ATACCACC,0.086
19,AAATAAAA,0.224
20,AGAGTTAG,-0.0808
21,CTTAATAA,0.275
22,CAAAAATA,0.332
23,ATTGTCCG,0.216
24,ATACCTAT,0.124
25,TTAACGAA,0.179

# Reference: the supplement of paper PMC3334620
